Screening data deposited in PubChem by several laboratories.
This is a sample that favours compounds with a hit; in the whole collection about 1.8% have one here.
NALP1 yeast inh = NALP1 inhibition; S. cerevisiae NALP1/ASC/caspase-1 growth, X-gal OD620, 72 h; AID 2071; inhibition, % at 10 µM; 280,000 compounds, 0.61% hits; in the data active = inhibition mostly above about 24%, no sharp cut-off; inactive = mostly below about 32%
Mot1-301 SUMO = inhibitors of SUMOylation pathway: yeast Mot1-301 growth rescue; S. cerevisiae Mot1-301 growth rescue, ATP luminescence, 38.5C; percent above DMSO median, 100 means doubled; growth rescue, % at 18.8 µM; 320,000 compounds, 1% hits;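 active = every valid replicate shows activation above 250% relative to neutral control wells; inactive = the rest, any valid replicate at or below 250%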;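 also: OY570 slx delta 5 strain wells were the positive control but not used for scaling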
NLRP3 yeast inh = inhibitors of NALP3 inflammasome in yeast; 330,000 compounds, 0.39% hits; Yeast reconstituted NLRP3/ASC/caspase-1, beta-gal luminescence, 24 h; inhibition, % at 10 µM;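 active = inhibition of 50% or more; inactive = inhibition below 50%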;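 also: plate controls were induced DMSO wells for no effect and uninduced yeast grown without galactose for full effect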
PolyA inhibitor = yeast polyadenylation inhibition; activity score, % at 12 µM; S. cerevisiae SKY197-pL101 polyadenylation reporter, beta-gal luminescence; efflux-impaired pdr1/pdr3 knockout yeast; score 100 = 6 SD above DMSO; 300,000 compounds, 0.02% hits; AID 1875;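 active = lowest replicate activity score at least 50, where 100 means six control SD above control mean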;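 also: yeast exposed to compound for 9 h at 30 °C; higher score means more reporter readthrough which indicates perturbed polyadenylation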
Yeast Mot1 SUMO = yeast SUMO pathway inhibition in dose response. shares compounds with Mot1-301 SUMO. S. cerevisiae Mot1-301 galactose growth, ATP luminescence, 24 h; -100 = growth of slx-deleted rescue strain. growth activity, percent, % at 42 µM. 2,300 tested, under 10 active. AID 493004;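 active = Signal drops as the depositor expects, and the fitted half-maximal dose is no more than ten times the top valid tested dose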;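 also: more negative values mean stronger growth rescue toward the control strain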
* = called active by the depositor; ? = inconclusive; / = no result shown; + = active, no number.

SMILES	NALP1 yeast inh	Mot1-301 SUMO	NLRP3 yeast inh	PolyA inhibitor	Yeast Mot1 SUMO
O=[N+]([O-])c1cc(C(F)(F)F)ccc1NCCNC(=S)Nc1ccc(Cl)cc1	6	25	38	-24	/
Cc1ccc2nc(NC(=O)CC3Oc4ccccc4NC3=O)sc2c1 (stereo unspecified)	/	-11	1	-6	/
Nc1cc(Br)c(N)c(Br)c1	-11	2	6	-4	/
COc1ccc2c(c1)[C@H]1[C@H](CO2)[C@H](c2ccccc2)[C@]2(C)C(=O)Nc3cc(C)ccc3C(=O)N12	/	463*	10	/	-1
COc1cccc(OC)c1OCC(O)CN1CCN(c2ccccc2)CC1 (stereo unspecified)	-13	+	21	-19	0
O=C(Nc1ccc(Cl)cc1Cl)c1cccc(N2C(=O)C=CC2=O)c1	/	550*	6	-14	-3
C=CC(=O)Oc1ccc(N2Cc3ccccc3C2=O)cc1	/	-13	-30	-69	/
CCS(=O)(=O)N1CCC(C(=O)N2CCc3ccccc3C2)CC1	-11	364*	6	19	0
CCN1C2=C(C(=O)CCC2)C(c2ccc(O)c(Br)c2)C2=C1CCCC2=O	2	6	24	14	/
O=C(Cc1cn(-c2ccccc2)nc1-c1ccccc1)N1CCCCC1	10	513	29	8	/
CCN(CC)C(=O)CSc1nnc(SCc2ccc(Cl)cc2)s1	15	510*	22	-17	0
Cc1cccn2c(=O)c3cc(C(=O)NCc4cccnc4)c(=N)n(C(C)C)c3nc12	33	759*	6	4	0
CC1(C)CC(=O)C(C(=O)c2ccccc2)C(=O)C1Cl (stereo unspecified)	10	536*	9	-6	-1
CCC(C)(C)n1nnnc1C(c1ccc(OC)c(OC)c1)N1CCN(c2cccc(OC)c2)CC1 (stereo unspecified)	9	+	10	15	0
CCC(C)(C)C1CCc2[nH]nc(C(=O)NC3CCCC3)c2C1 (stereo unspecified)	/	151	11	/	/
O=C(O)CCC(=O)Nc1cccc(C(=O)Nc2cccc(Cl)c2)c1	-1	-2	-10	39	/
COc1ccc(NC2=C(c3ccc(OC)cc3)C(=O)c3ccccc32)cc1	5	9	10	-23	/
S=C(NC1CCCCC1)N(CCc1nc2ccccc2[nH]1)C1CCCC1	-28	23	23	0	/
CCC(C)(C(=O)NC1CCCC1)N(C(=O)c1ccccn1)c1ccc(C)cc1 (stereo unspecified)	5	653*	16	?	0
Cc1ccc(NC(=O)CC(=O)Nc2ccc(C)cc2C)c(C)c1	-2	6	24	3	/
CC(NC(=O)COc1ccc(Br)cc1)C(=O)O (stereo unspecified)	17	-31	-2	3	/
Cc1ccc(C(C(=O)NC2CCCCC2)N(CC2CCCO2)C(=O)CNC(=O)c2cccs2)cc1 (stereo unspecified)	-8	-14	-1	4	/
C/C(=N\NC(=O)c1ccccn1)c1ccc(Cl)cc1	-18	-9	27	-15	/
COc1ccc(NC(=O)CN(C)C(=O)/C=C/c2cn(-c3ccccc3)nc2-c2ccc(F)cc2)cc1	/	567*	39	16	1
O=C(Nc1ccccc1)N1CCC(C(=O)N(Cc2ccco2)Cc2cccs2)CC1	19	/	-12	-6	/
SMILES	NALP1 yeast inh	Mot1-301 SUMO	NLRP3 yeast inh	PolyA inhibitor	Yeast Mot1 SUMO
CN(CP(=O)(O)C(O)c1ccccc1)S(C)(=O)=O (stereo unspecified)	7	935*	7	22	0
O=C(O)CCC(=O)Nc1cccc(C(=O)Nc2ccc(Br)cc2)c1	15	796*	-4	-17	0
COc1ccc(-c2nc(C#N)c(NC(C)c3ccccc3)o2)cc1OC (stereo unspecified)	24	417*	9	18	1
Cc1ccc(-c2nnc(N3CCN(C(=O)CN4C(=O)c5ccccc5C4=O)CC3)c3ccccc23)cc1	/	80	8	4	/
Cc1nc(NCCN2CCOCC2)c2nnn(Cc3c(F)cccc3Cl)c2n1	12	629*	18	12	0
Clc1ccccc1OCCCCN1CCCC1	-1	45	16	14	/
O=C(O)C1C2CCCCC2=C2CCCCC2C1C(=O)c1ccccc1 (stereo unspecified)	21	394*	5	15	0
O=S1(=O)CC(N2CCCCC2)C(N2CCCCC2)C1 (stereo unspecified)	12	366*	-13	-6	0
